26 compounds from PubChem BioAssay (NCI) can be followed below.

The panel holds about 83,000 compounds, 20% with a hit somewhere; the sample as a whole holds those more often.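 Single-concentration screen, 48 h exposure, 96-well plates. Endpoint: percent growth. Below 10 = active.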 Unmarked numbers belong to inactive results. The source made the active and inactive calls.

In this assay the test system is PC-3 prostate. The experiment in a line: NCI-60 one-dose screen, 48 h (100 = growth as untreated, 0 = no growth, -100 = all killed). The conditions noted are these: 10 µM unless noted.
Turning to `COc1cc(-c2n[nH]nc2-c2ccccn2)cc(OC)c1OC`, the growth is 82.1%.

Turning to `COc1cc(C2=NN(C=O)C(c3cccc(Nc4ccnc5cc(Cl)ccc45)c3)C2)cc(OC)c1OC` (stereo unspecified), the growth is 42.7%.

For `Cc1sc2nc(NCc3ccccc3)[nH]c(=O)c2c1C`, the growth was 48.1%.

Turning to `CC(=O)N1N=C(c2ccc(Nc3nc(NCCO)nc(NCCO)n3)cc2)CC1c1ccc(Cl)cc1` (stereo unspecified), the growth was 81.4%.

Regarding `COc1ccc(N2CCN(CC(=O)N3CCN(c4nnc(-c5ccc(Cl)cc5)c(-c5ccc(Cl)cc5)n4)CC3)CC2)cc1`, the growth is 22.5%.

For the compound `C1CCC(C(CC2CCCCN2)C2CCCCC2)CC1` (stereo unspecified), the growth was 23.9%.

As to `Cc1cc2c(cc1C)[n+](Cc1ccc3ccccc3c1)cn2Cc1ccc2ccccc2c1`, the growth is -84% (active).

Take `COc1ccc(Oc2ccccc2NC(=O)CNC(=O)c2cccc3ccccc23)cc1`: the growth is 21.5% [5 µM].

With `COc1cccc(N2CCN(CC(=O)N3CCN(c4nnc(-c5ccc(Cl)cc5)c(-c5ccc(Cl)cc5)n4)CC3)CC2)c1`, the growth is 15.8%.

For `CC(=O)N1N=C(c2ccc3c(c2)OCO3)CC1c1c(C)nn(-c2ccccc2)c1N(C)Cc1ccccc1` (stereo unspecified), the growth is 34.3%.

In the case of `COc1ccc(C(=O)/C=C/c2cccc(Nc3ccnc4cc(Cl)ccc34)c2)cc1`, the growth is 33.7%.

Consider `COc1cc(C2CC(C3C(=O)N(C)C(=O)N(C)C3=O)=NN2c2cc(Cl)cc(Cl)c2)cc(OC)c1OC` (stereo unspecified), for which the growth is 74.3%.

For the compound `O=C1NC(=O)/C(=C\c2ccco2)S1`, the growth was 101%.

On to `COc1ccc2nc(-c3ccc(Cl)cc3)cc(-c3nnc(SCC(=O)Nc4ccc(C(C)=O)cc4)n3-c3ccccc3)c2c1`, for which the growth was 87.3%.

On to `O=C(CNC(=O)c1cccc2ccccc12)Nc1ccccc1Cc1ccccc1`, for which the growth is 31.6% [5 µM].

On to `CCCCc1n(Cc2ccc3ccccc3c2)cc[n+]1Cc1ccc2ccccc2c1`, for which the growth was -29.7% (active).

`COc1cc(C2CC(C3C(=O)N(C)C(=O)N(C)C3=O)=NN2C=O)cc(OC)c1OC` (stereo unspecified): the growth is 75.9%.

Consider `Nc1ncnc2c1CN(Cc1ccccc1)CC2`, for which the growth is 93.9%.

`CCOC(=O)c1sc(NC(=O)COc2cccc(/C=C3\Cc4ccc(Cl)cc4C3=O)c2)nc1C`: the growth is 103%.

Consider `COC(=O)[C@H](CCCCNC(=O)OCc1ccccc1)NC(=O)[C@@H](NC(=O)Nc1cc(C(F)(F)F)cc(C(F)(F)F)c1)C(C)C`, for which the growth is -83.9% [100 µM] (active).

As to `CCN(CC)c1ccc(C(=C2C=CC(=[N+](CC)Cc3cccc(S(=O)(=O)O)c3)C=C2)c2ccc(N(CC)Cc3cccc(S(=O)(=O)O)c3)cc2)cc1`, the growth is -3.18% (active).

In the case of `O=C(CNC(=O)c1cccc2ccccc12)Nc1ccccc1Oc1ccc(O)cc1`, the growth was 31.1% [5 µM].

With `COc1cc(C(=O)/C=C/c2cccc(Nc3ccnc4cc(Cl)ccc34)c2)cc(OC)c1OC`, the growth was -12.7% (active).

As to `CN1C(=O)C(C2=NN(C=O)C(c3ccc(F)cc3)C2)C(=O)N(C)C1=O` (stereo unspecified), the growth is 78.7%.

For the compound `O=CN1N=C(c2ccc(Nc3ccnc4cc(Cl)ccc34)cc2)CC1c1ccc(Cl)cc1` (stereo unspecified), the growth is 32.3%.

In the case of `COc1cccc(-c2nc3cc(NC(=O)c4ccc(Cl)c(C#N)c4)ccc3o2)c1`, the growth is 14.4%.
